# From PubChem BioAssay (Tox21)
# Where “and” joins values, the source holds several entries; their conditions need not be identical. Identical values can stand only once. Inconclusive results are not listed. A number with no mark means an inactive call. Calls of active or inactive are those of the source. Calls come from the whole dose curve; as a rule, active = well fitted inhibition curve with a large enough effect in the signal ratio in the repeat runs (not every such curve was filed as active); inconclusive = weak or mixed curves, or effect the other way; inactive = no such curve, though single readings can be large or run the other way; the % refers to the signal ratio.
# Target: Vitamin D3 receptor (Homo sapiens) (UniProt P11473)
# Test: qHTS assay to identify small molecule antagonists of the vitamin D receptor (VDR) signaling pathway (AID 743223)
# Conditions: VDR-UAS-bla HEK293T, beta-lactamase FRET ratio, 16 h; series mostly up to 61 µM; activity change, negative = inhibition: at the top concentration
# Text: U.S. Tox21 Program National Center for Advancing Translational Sciences [NCATS] NIH Chemical Genomics Center [NCGC] U.S. Environmental Protection Agency [EPA] National Institutes of Environmental Health Sciences [NIEHS] National Toxicology Program [NTP] U.S. Food and Drug Administration [FDA] Tox21 Assay Overview: The vitamin D receptor (VDR), a member of nuclear hormone receptor superfamily, plays a critical role in calcium homeostasis and bone metabolism. It is also involved in cell differentiation and growth, and thrombogenicity.
# Tox21 Assay Protocol Summary: VDR-bla cells were dispensed at 2,000 cells/5 uL of assay medium per well into black wall/clear-bottom 1536-well plates using a Multidrop Combi (Thermo Fisher Scientific, Waltham, MA) dispenser. After the assay plates were incubated at a 37C and 5% CO2 for 4 h, 23 nL of compounds dissolved in DMSO, positive controls or DMSO only was transferred to the assay plate by a Pintool station (Kalypsys, San Diego, CA), followed by addition of 1 uL of 1alpha, 25-Dihydroxy Vitamin D3 (3 nM, final concentration in the wells) using a Bioraptr Flying Reagent Dispenser (FRD) workstation (Beckman Coulter, Indianapolis, IN). The plates were incubated at 37C and 5% CO2 for 16 h, and then 1 uL of LiveBLAzerTM B/G FRET substrate was added using a Bioraptr FRD. The plates were incubated at room temperature for 2 h and fluorescence intensity was measured by an Envision plate reader (PerkinElmer, Shelton, CT).
# % is set by controls: 0 for no effect and ±100 for the full control effect; potency is the fitted concentration of half-maximal effect.
# Chain of Vitamin D3 receptor (Homo sapiens) (P11473 whole entry, looked up): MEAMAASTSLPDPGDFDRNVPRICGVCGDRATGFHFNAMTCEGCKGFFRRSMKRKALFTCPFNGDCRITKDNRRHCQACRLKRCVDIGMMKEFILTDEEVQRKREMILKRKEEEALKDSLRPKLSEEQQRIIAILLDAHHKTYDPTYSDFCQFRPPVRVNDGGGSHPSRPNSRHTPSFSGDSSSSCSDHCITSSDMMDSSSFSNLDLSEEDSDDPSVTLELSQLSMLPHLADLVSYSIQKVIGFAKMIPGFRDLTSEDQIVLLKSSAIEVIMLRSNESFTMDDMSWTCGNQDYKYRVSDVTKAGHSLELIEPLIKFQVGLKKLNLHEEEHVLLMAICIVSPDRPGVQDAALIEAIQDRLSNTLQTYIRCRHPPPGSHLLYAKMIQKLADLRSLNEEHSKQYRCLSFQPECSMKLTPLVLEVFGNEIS
Compound,Potency,"activity change, negative = inhibition"
CC(=O)C1=C(C)[C@@H]2C[C@@]3(C1)[C@H](C)CC[C@H]3C2(C)C,inactive,
Cc1cccc2n[nH]nc12,inactive,
C1COC(NC(C2CC2)C2CC2)=N1,,1.45%
CC[C@@H](N)CO,,-10.4% [at 78.8 µM]
Cc1ccc(S(=O)(=O)Oc2ccc(N=Nc3ccc(-c4ccc(N=Nc5c(O)ccc6cc(S(=O)(=O)O)cc(S(=O)(=O)O)c56)c(C)c4)cc3C)cc2)cc1,,3.32%
COC(c1ccccc1)(c1ccccc1)[C@H](Oc1nc(C)cc(C)n1)C(=O)O,,1.07%
CC1COC(=O)O1 (stereo not given),inactive,
CCC(=O)/C=C/C1C(C)=CCCC1(C)C (stereo not given),inactive,
COC(=O)c1cccc(C(=O)OC)c1,,-1.41%
C=CC(=O)OCCCCCCCC,,6.22%
Cc1ccnc2c1NC(=O)c1cccnc1N2C1CC1,,13%
Nc1cc(S(=O)(=O)O)cc2cc(S(=O)(=O)O)cc(O)c12,inactive,
CCN(CC)CCOc1ccc(/C(=C(\Cl)c2ccccc2)c2ccccc2)cc1,31.6 µM (active),
NC(N)=Nc1nc(CSCC/C(N)=N/S(N)(=O)=O)cs1,,5.51%
O=C(Cl)c1cccc(C(=O)Cl)c1,inactive,
CC1COc2c(N3CCN(C)CC3)c(F)cc3c(=O)c(C(=O)O)cn1c23 (stereo not given),,5.77%
N[C@@H]1CONC1=O,,13.8%
NNCCc1ccccc1,inactive,
O=C(O[C@@H]1Cc2c(O)cc(O)cc2O[C@@H]1c1cc(O)c(O)c(O)c1)c1cc(O)c(O)c(O)c1,inactive,
C=CS(=O)(=O)O,,1.41% [at 78.8 µM]

Compound,Potency,"activity change, negative = inhibition"
CC(C)CCOCc1ccccc1,,-0.314%
c1ccc2cc3c(ccc4ccccc43)cc2c1,inactive,
Nc1nc2ccccc2[nH]1,inactive,
CC(=O)OCC1=C(C(=O)O)N2C(=O)[C@@H](NC(=O)Cc3cccs3)[C@H]2SC1,,1.94%
CC(=O)O[C@]1(C(C)=O)CC[C@H]2[C@@H]3C[C@H](C)C4=CC(=O)CC[C@]4(C)[C@H]3CC[C@@]21C,,-0.616%
CCOc1ccccc1C(N)=O,inactive,
CC[C@]1(O)C[C@@H]2CN(CCc3c([nH]c4ccccc34)[C@@](C(=O)OC)(c3cc4c(cc3OC)N(C)[C@H]3[C@@](O)(C(=O)OC)[C@H](OC(C)=O)[C@]5(CC)C=CCN6CC[C@]43[C@@H]65)C2)C1,,-15.5%
CCc1cc(C(C)(C)C)c(O)c(C(C)(C)C)c1,,-18.1%
Nc1cc(Cl)c(-c2cc(Cl)c(N)cc2Cl)cc1Cl,54.9 µM (active),
CC(=O)N[C@@H](CS)C(=O)O,inactive,
COc1ccc(COC(C)=O)cc1,,2%
COC(=O)/C=C/c1ccccc1,,1.05%
CCC(CO)(CO)COCC(CC)(CO)CO,,8.91%
Nc1ccc(O)cc1,,-14.3%
CCCN[C@H]1CCc2nc(N)sc2C1,inactive,
CCCNC(C)C(=O)Nc1ccccc1C (stereo not given),,-5.11%
c1cnc2cc3c(cc2n1)C1CNCC3C1,,-8.58%
CC(C)CCOC(=O)c1ccc(N(C)C)cc1,,-0.442%
CC(COc1ccccc1)N(CCCl)Cc1ccccc1 (stereo not given),inactive,
CCCCCCCCCCCCc1ccccc1O,15.3 µM (active) and 19.5 µM (active),
